Most compounds without a hit are left out; they make up all but 4.1% or so of the library.
DAX1 inh-1: inhibits human nuclear receptor DAX1; P51843; HEK293 Gal4-DAX1 luciferase reporter, luminescence; inhibition, % at 6.75 µM; 340,000 compounds, 0.99% hits; AID 504766;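 active means inhibition above the mean over all tested compounds plus 3 SD, cut at about 4.2% in these data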;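 further: 0% = DAX1-transfected cells with DMSO and 100% = empty-vector control cells with DMSO; inhibition shows as a rise in luminescence from relieved DAX1 repression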
Target sequence (P51843 207-470 limits assumed): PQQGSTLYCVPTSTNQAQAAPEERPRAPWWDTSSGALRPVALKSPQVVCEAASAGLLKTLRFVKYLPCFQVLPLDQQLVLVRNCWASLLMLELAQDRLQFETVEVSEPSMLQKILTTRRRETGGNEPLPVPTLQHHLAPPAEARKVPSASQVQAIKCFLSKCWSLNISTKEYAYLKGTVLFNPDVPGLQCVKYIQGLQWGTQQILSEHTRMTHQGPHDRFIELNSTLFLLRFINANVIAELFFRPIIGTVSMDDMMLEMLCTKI
DAX1 inh-2: DAX1 (NR0B1) inhibition, primary screen; HEK293T StAR-luciferase reporter, SF-1/DAX-1 repression relief; inhibition, % at 6.8 µM; 370,000 compounds, 1.1% hits;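 active means inhibition above the mean over all tested compounds plus 3 SD, cut at about 3.6% in these data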;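 further: 0% = DAX-1 cells with DMSO and 100% = cells lacking DAX-1 with DMSO; higher inhibition means more luminescence from relief of DAX-1 repression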
ssDAF-12 act: activates DAF-12 receptor from parasite S. stercoralis. AID 652126. activation, % at 6.8 µM. 370,000 compounds, 1% hits. HEK293 ssDAF-12/GRIP1 lit1-tk-luc reporter, luminescence; % of 3 µM dafachronic acid response;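 active means activation above the mean over all tested compounds plus 3 SD, cut at about 0.9% in these data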;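 further: 0% = DMSO-only wells and 100% = 3 µM delta7-dafachronic acid wells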
hcDAF-12 act: H. contortus DAF-12 activation, primary screen. HEK293 hcDAF-12 lit1-tk-luc reporter, luminescence; 0% DMSO, 100% Δ7-dafachronic acid. activation, % at 6.8 µM. 370,000 compounds, 1.4% hits;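 active means activation above the mean of all tested compounds plus 3 SD, cut at about 5.5% in these data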;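 further: 100% = response to 3 µM Δ7-dafachronic acid high control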
hgDAF12 agonist: activates the H. glycines DAF-12 receptor ligand-binding domain | HEK293 GAL4-hgDAF12 UAS-luciferase reporter, agonist luminescence; normalized to butyrate control | activation, % at 6.8 µM | 370,000 compounds, 1.8% hits | AID 687014;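 active means activation above a cutoff set at the mean of all screened compounds plus 3 SD, cut at about 10% in these data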;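 further: 0% = DMSO wells and 100% = sodium butyrate wells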
Starred values were filed as active, the others as inactive; x = no result shown.

SMILES	DAX1 inh-1	DAX1 inh-2	ssDAF-12 act	hcDAF-12 act	hgDAF12 agonist
COc1ccc(C2c3[nH]c4ccccc4c3C[C@H]3C(=O)N(c4ccccc4C(=O)N4CCC[C@H]4C(=O)O)C(=O)N23)cc1 (stereo partly specified)	5.2*	1	0	5	1
O=c1oc2ccc3ccccc3c2cc1-c1nnc(-c2cccs2)o1	3	2	1	3	11*
O=C(Nc1cccc(S(=O)(=O)N2CCCCCC2)c1)c1ccc2ccccc2n1	1	2	0	6.4*	5
O=C(CSc1nnc(-c2ccccn2)n1-c1ccc(Cl)cc1)Nc1ccc(S(=O)(=O)Nc2nccs2)cc1	x	0	-2	0	6
COc1ccc(-c2cc(C(=O)NCc3cccs3)no2)cc1	0	1	-1	4	9
CC(=O)c1ccc(OCc2cc(C(=O)NC3CCCCC3)no2)cc1	1	3.6*	0	1	7
CC1(C)CC(=O)c2sc(NC(=O)c3ccco3)nc2C1	0	2	0	5	12*
Cc1ccc(OCCN2CCOCC2)cc1C	1	0	-1	1	2
COC(=O)C1CN(Cc2cn(CCC3OCCO3)nn2)CCS(=O)(=O)N1Cc1ccc(OC)cc1 (stereo unspecified)	x	0	-1	-1	0
CC(c1nccs1)N(C)C(=O)CCc1nnc(Cc2c[nH]c3ccccc23)o1 (stereo unspecified)	0	-1	3.5*	2	-4
CC(C(=O)NC1CCCc2ccccc21)N1CCN(Cc2ccc3c(c2)OCO3)CC1 (stereo unspecified)	-1	0	1.0*	2	0
CCN(C(=O)COC(=O)c1ccc([N+](=O)[O-])o1)c1cccc2ccccc12	0	-1	-1	-2	-3
Cc1ccc(C)c(N(C(=O)c2csnn2)C(C(=O)NC2CCCCC2)c2cccnc2)c1 (stereo unspecified)	4.4*	0	-1	2	-2
ClC(CCN1CCN(Cc2ccccc2)CC1)c1ccccc1 (stereo unspecified)	5.7*	0	-1	-1	-2
CCN(CC(=O)NCc1cccs1)C(=O)c1ccc(NS(=O)(=O)c2cccc([N+](=O)[O-])c2)cc1	4.8*	1	-1	1	0
O=C(NC(=S)NNS(=O)(=O)c1ccccc1)c1cccnc1	0	0	1.1*	2	-3
COc1ccccc1N1CCN(/N=C/C(Cl)=C/c2ccccc2)CC1	5.0*	1	0	2	8
O=C1CC[C@@H]2CC3(C[C@@H]4CCN1[C@H]24)Nc1ccccc1NC3=NC1CCCCC1 (stereo partly specified)	5.2*	0	-1	-1	2
O=C(C=Cc1ccccc1)c1cccs1	0	-2	-1	-2	-1
COc1cccc(CN(C)C(=O)[C@H]2O[C@@H](n3cnc4c(=O)[nH]c(N)nc43)[C@H](O)[C@@H]2O)c1	x	-1	-1	0	0
CC(=O)Nc1ccc(Sc2ncccc2C(=O)Nc2cc(Cl)cc(Cl)c2)cn1	0	0	1.1*	1	2
Cc1cc(=S)c2ccccc2[nH]1	0	-1	1.3*	0	-2
CC(C)CN1CCCC(N2CCN(c3cccc(Cl)c3)CC2)C1 (stereo unspecified)	0	0	-1	6.3*	8
CCC(=O)c1ccc(OCc2cn(CC(=O)c3ccc(O)cc3)nn2)cc1	0	-1	-1	1	-2
COc1cccc(C(=O)Nc2nnc(SCC(=O)NC3CC3)s2)c1	0	0	-1	1	0
SMILES	DAX1 inh-1	DAX1 inh-2	ssDAF-12 act	hcDAF-12 act	hgDAF12 agonist
Cc1cccc(NC(=O)Nc2ccc(F)cc2)n1	-1	2	-1	1	7
O=C(NN1C(=O)/C(=C/c2ccc(O)c(O)c2)SC1=S)c1ccccc1	1	0	1.2*	-1	-1
O=C(NC(=S)Nc1ccccc1N1CCCCC1)c1ccccc1	-1	-1	-1	0	-3
CC(Sc1ncccn1)C(=O)N1CCc2ccccc21 (stereo unspecified)	1	1	-1	5.8*	-1
O=C(NC(=S)N1CCOCC1)c1cc2ccccc2o1	-1	0	0	2	2
FC(F)(F)Oc1cccc(Cn2ccc3ccc(-c4ccc5ccn(Cc6ccccc6)c5c4)cc32)c1	x	0	-1	1	1
CC(C)Oc1ccc(CCc2n[nH]c(=S)n2-c2ccccc2)cc1	4.3*	-1	0	-2	1
CN(Cc1ccccc1)S(=O)(=O)c1cccc(C(=O)OCc2ccc(Oc3ccccc3)cc2)c1	x	-1	0	-3	-2
O=C(CCc1nc2ccccc2c(=O)[nH]1)N1CCCc2ccccc21	0	2	1.3*	5.6*	2
CC(C)c1ccc(C2c3[nH]c4ccccc4c3C[C@H]3C(=O)N(c4ccccc4C(=O)N4CCC(C(=O)O)CC4)C(=O)N23)cc1 (stereo partly specified)	3	0	-1	5.8*	4

Compound activity (PubChem BioAssay)
